Source: PubChem
Rows were chosen to be rich in hits. Some 2.6% of all compounds tested hit in one or more screens of this group.
OvCa metastasis = blocks SKOV3ip1 adhesion and invasion in omental model; SKOV3ip1-GFP adhesion/invasion on 3D omental model, fluorescence; Potency, µM (series often up to 45.8 µM), for inactives: at the highest dose activity change, negative = inhibition, usual class: inhibitors; actives 0.1% (n = 46,000);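 further: potency means the concentration at half of the fitted maximal effect; plate controls were DMSO wells for no effect and tomatine positive control wells for full effect; nearly all actives have a fitted effect of over 65% in size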
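A 3D layer of primary human omental fibroblasts, mesothelial cells, fibronectin and collagen I, grown 48 hr, received SKOV3ip1-GFP cells in serum-free medium plus compounds at 0.36-46 umol/L. After 2 hr RT and 16 hr 37 C, fixed adherent GFP cells were counted; normalized to DMSO and tomatine.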
PMP22 txn prim = modulators of PMP22 gene transcription in S16 Schwann cells; S16 Pmp22-F2sN Schwann cells, FLuc/NLuc coincidence luminescence, 24 h; Potency, µM (highest dose often 57.5 µM), for the others: top-dose activity change, negative = inhibition, most hits filed as inhibitors; actives 2% (n = 43,000); AID 1508649; active means clear falling dose curves in both reporters; inconclusive means both reporters move, but less clearly or upward; inactive means either reporter flat; the % is the NLuc reporter signal; further: potency means the concentration at half of the fitted maximal effect; on the % scale 0 is the no-effect control and ±100 the full control effect
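Reporter cells (S16 Pmp22-F2sN, 500–1,000 per well) exposed to compounds for 24 h, 37C, 5% CO2; lysis with FLuc read after 10 min, then Stop&Glo and NLuc read after 10 min.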
pS6 MEF inh = reduces mTORC1 signaling in Tsc2 and p53 null MEF cells; Tsc2-/- p53-/- MEF, phospho-rpS6 immunofluorescence/PI, 24 h; Potency, µM (titrated, usually from 38.3 µM), inactives show top-dose activity change, negative = inhibition, hits mostly inhibitors; actives 0.78% (n = 44,000);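 further: potency means the concentration at half of the fitted maximal effect; plate controls were DMSO for no effect and rapamycin for full effect; nearly all actives have a fitted effect of over 50% in size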
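Readout is phospho-S6 Alexa 488 signal normalized to PI per well, reported as % active cells with thresholds set from rapamycin (7.5 nM) and DMSO controls. Cells: Tsc2-/-, p53-/- MEFs, 24 hrs compound at 37 C; PI cell number serves as viability.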
GALC G270D act = galactocerebrosidase G270D activity enhancement, cell-based; P54803; 145M-Twi-hGALC-G270D cells (Twitcher mouse brain line with human GALC G270D), HMU-beta-Gal fluorescence, 48 h; Potency, µM (series often up to 57.5 µM), most hits filed as activators; actives 0.1% (n = 45,000); further: potency means the concentration at half of the fitted maximal effect; 0% is about no effect; nearly all actives have a fitted effect of over 65% in size
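Fluorogenic HMU-b-Gal hydrolysis (0.1 mM final, pH 5.2 citrate-phosphate with 1 mg/mL sodium taurocholate; carbonate stop buffer) measures mutant GALC activity after compound treatment of live 145M-Twi Twitcher brain cells stably carrying human GALC-G270D, with wild-type GALC line alongside; activation sought.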
S16 viability = S16 Schwann cell cytotoxicity. actives 0.48% (n = 43,000). Potency, µM (titrated, usually from 57.5 µM), without a hit: at the highest dose activity change, negative = cytotoxicity, usual class: cytotoxic. S16 Pmp22-F2sN Schwann cells (luciferase reporters placed in the Pmp22 gene) viability, CellTiter-Glo, 24 h. AID 1508642; further: potency means the concentration at half of the fitted maximal effect; on the % scale 0 is the no-effect control and ±100 the full control effect; nearly all actives have a fitted effect of over 65% in size
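CellTiter-Glo counter-screen, qHTS, 1536-well. Cells: S16(c9) Pmp22-F2sN, 500-1,000/well in DMEM + 10% FBS. Cpd 23 nL pin transfer, 24 h, 37C/5% CO2. Read: luminescence, CCD imager.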
NLuc saturating = NanoLuc enzyme inhibition artifact for PMP22 screen; shares compounds with PMP22 txn prim; Secreted NLuc enzyme (filtered S16 cell medium), Nano-Glo luminescence; Potency, µM (top dose mostly 57.5 µM), for the others: at the highest dose activity change, negative = inhibition, hits mostly inhibitors; actives 4% (n = 690); AID 1508638; further: potency means the concentration at half of the fitted maximal effect; on the % scale 0 is the no-effect control and ±100 the full control effect
NLuc Km ctr = NanoLuc inhibition at Km substrate, PMP22 artifact check | Potency, µM (top dose mostly 57.5 µM), for the others: top-dose activity change, negative = inhibition, actives largely listed as inhibitors | secreted NLuc enzyme, coelenterazine luminescence, Km conditions | actives 5% (n = 690) | shares compounds with PMP22 txn prim; further: potency means the concentration at half of the fitted maximal effect; on the % scale 0 is the no-effect control and ±100 the full control effect
FLuc counter = inhibits firefly luciferase, PMP22 counter-screen; Potency, µM (top dose mostly 57.5 µM), for inactives: at the highest dose activity, negative = inhibition, usual class: inhibitors; shares compounds with PMP22 txn prim; 690 tested, under 10 active; purified P. pyralis FLuc, luminescence, 10 min; further: % of control where 0% means no effect
Target sequence (P08659 whole entry, looked up): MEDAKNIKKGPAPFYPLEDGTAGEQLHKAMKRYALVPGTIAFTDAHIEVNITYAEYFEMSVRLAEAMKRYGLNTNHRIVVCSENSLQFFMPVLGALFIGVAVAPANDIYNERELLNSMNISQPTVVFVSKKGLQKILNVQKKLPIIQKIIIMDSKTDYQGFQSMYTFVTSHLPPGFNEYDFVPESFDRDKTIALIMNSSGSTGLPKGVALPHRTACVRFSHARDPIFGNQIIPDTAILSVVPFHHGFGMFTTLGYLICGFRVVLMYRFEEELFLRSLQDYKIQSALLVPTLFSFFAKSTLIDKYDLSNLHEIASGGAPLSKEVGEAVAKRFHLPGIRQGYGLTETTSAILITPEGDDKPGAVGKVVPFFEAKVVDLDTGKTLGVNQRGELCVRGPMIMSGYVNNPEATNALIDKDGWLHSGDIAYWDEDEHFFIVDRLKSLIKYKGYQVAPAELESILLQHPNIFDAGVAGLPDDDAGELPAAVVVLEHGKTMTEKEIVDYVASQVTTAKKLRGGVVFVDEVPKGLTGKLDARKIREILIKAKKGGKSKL
S16 viab conf = S16 Schwann cell cytotoxicity, confirmatory. shares compounds with PMP22 txn prim. S16 Schwann cells viability, CellTiter-Glo ATP luminescence, 24 h. Potency, µM (highest dose often 57.5 µM), for inactives: at the top dose activity change, negative = viability loss, usual class: cytotoxic. actives 7% (n = 690); further: potency means the concentration at half of the fitted maximal effect; on the % scale 0 is the no-effect control and ±100 the full control effect
PMP22 txn cnf = confirmation of modulators of PMP22 gene transcription in S16 cells; S16 Schwann cells Pmp22-F2sN, dual luciferase, 24 h; actives 22% (n = 690); Potency, µM (series often up to 57.5 µM), for the others: at the top dose activity change, negative = inhibition, most hits filed as inhibitors; shares compounds with PMP22 txn prim; active means clear falling dose curves in both reporters; inconclusive means both reporters move, but less clearly or upward; inactive means either reporter flat; the % is the FLuc reporter signal; further: potency means the concentration at half of the fitted maximal effect
PMP22 HiBiT cnf = rat PMP22 protein level modulation, confirmatory | AID 1508647 | shares compounds with PMP22 txn prim | Potency, µM (top dose mostly 27.9 µM), inactives show at the top dose activity change, negative = inhibition, most hits filed as inhibitors | 95 tested, under 10 active | S16 Schwann cells Pmp22-HiBiT, luminescence, 48 h
Target sequence (P25094 whole entry, looked up): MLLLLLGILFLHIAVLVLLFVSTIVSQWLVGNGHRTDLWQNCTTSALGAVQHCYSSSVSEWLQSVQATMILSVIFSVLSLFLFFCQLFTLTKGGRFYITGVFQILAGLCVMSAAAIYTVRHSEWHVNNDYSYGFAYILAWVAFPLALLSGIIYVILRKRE
An asterisk follows results filed as active; i = inactive; u = inconclusive; x = no result given. Unless noted, the call rests on the fitted dose curve; in most records, active means well fitted curve in the direction sought with a large enough effect; inconclusive means small, poorly fitted or top-dose-only effect, or another doubt; inactive means no such curve, though single readings can be large; an effect the other way counts as inactive or inconclusive.

SMILES	OvCa metastasis	PMP22 txn prim	pS6 MEF inh	GALC G270D act	S16 viability	NLuc saturating	NLuc Km ctr	FLuc counter	S16 viab conf	PMP22 txn cnf	others
NC1CCC(Nc2nc(Nc3ccc(C(=O)N4CCCCC4)cc3)c3ncn(-c4cccc(F)c4)c3n2)CC1 (centres undefined)	-4%	x	x	x	x	x	x	x	x	x
Cc1cccc(/C=C(\C#N)c2nc3ccccc3c(=O)[nH]2)c1	11%	11µM*	-3%	i	0%	u	u	-5%	u	5%
CCOC(=O)N1CCN(Cc2nc3cc(NC(=O)C(C)C)ccc3n2C(C)C)CC1	i	6.3µM*	u	i	u	-14%	4%	6%	4%	-18%
Cc1ccc(OCCSc2nc3ccc(NC(=O)c4ccc5c(c4)OCO5)cc3s2)cc1	6%	14µM*	-4%	i	0%	-3%	1%	-2%	u	u
C=CCNc1c(O)cc2c(O)c1C[C@@H](C)C[C@H](OC)[C@@H](O)[C@@H](C)C=C(C)[C@H](OC(N)=O)[C@@H](OC)C=CC=C(C)C(=O)N2	20%	x	x	x	x	x	x	x	x	x
Cc1ccc(C(=O)Nc2ccc(S(=O)(=O)N3CCC(c4nc5ccccc5s4)CC3)cc2)cc1	-13%	12µM*	2%	i	8%	0%	5%	6%	-47%	15µM*	PMP22 HiBiT cnf=u
CCc1ccccc1NC(=O)c1ccc2nc(C(C)C)oc2c1	u	17µM*	-9%	i	u	u	u	-6%	-14%	-9%
CCOc1ccc(CCNC(=O)CCCn2nc(C)c3sc4ccccc4c3c2=O)cc1OCC	i	u	0%	i	5%	x	x	x	x	x
Cc1cc(NC(=O)C2CCCN(S(=O)(=O)c3cccc4nonc34)C2)ccc1Br (centres undefined)	i	18µM*	4%	i	u	-1%	3%	3%	-12%	17µM*	PMP22 HiBiT cnf=30%
O=C(c1ccc(CS(=O)c2ccccc2Cl)o1)N1CCN(c2cccc(C(F)(F)F)c2)CC1 (centres undefined)	-3%	12µM*	u	i	-26%	-14%	u	-1%	-39%	u	PMP22 HiBiT cnf=u
Cc1nc(Nc2n[nH]c3c2CN(C(=O)N[C@H](CN(C)C)c2ccccc2)C3(C)C)c2sccc2n1	30%	x	x	x	x	x	x	x	x	x
Cc1c[nH]c(C=C2C(=O)Nc3ccccc32)c1CCC(=O)O	-1%	x	x	x	x	x	x	x	x	x
COc1ccc(-c2c(C)c3ccc(O)c(CN4CCCCC4)c3oc2=O)cc1OC	-6%	-8%	7%	i	1%	x	x	x	x	x
CC1(C)C(=O)N(CC(=O)Nc2ccc(Br)cc2F)c2ccccc21	4%	-2%	-2%	i	-1%	x	x	x	x	x
Cc1c(CN2CCN(S(C)(=O)=O)CC2)sc2c(N3CCOCC3)nc(-c3cnc(N)nc3)nc12	-2%	x	x	x	x	x	x	x	x	x
O=S(=O)(NCC(c1ccco1)S(=O)(=O)c1cccs1)c1ccc(Cl)cc1 (centres undefined)	-26%	15µM*	18µM*	i	-14%	u	u	-6%	8%	7.6µM*	PMP22 HiBiT cnf=-26%
COc1cccc(N2CCN(C(=O)c3ccc(CS(=O)c4cccc(Cl)c4)o3)CC2)c1 (centres undefined)	i	5µM*	u	i	-14%	u	u	1%	-8%	u
COCCCNC(=O)c1ccc2c(c1)N=C(C)c1c(C)ccc(C)c1S2	u	0.089µM*	-10%	i	11%	-7%	u	-7%	11%	0.31µM*	PMP22 HiBiT cnf=u
CCc1ccc(NC(=O)CC2C(=O)OCCN2CC)cc1 (centres undefined)	i	15µM*	u	i	u	-17%	-17%	-19%	-27%	u
Cn1c(=O)c2c(nc(NCc3ccccc3)n2Cc2ccc(Cl)c(Cl)c2)n(C)c1=O	-3%	14µM*	-12%	i	-24%	-9%	u	-2%	-25%	u
O=C(Nc1ccc2nc(SCCOc3ccccc3Cl)sc2c1)c1ccc2c(c1)OCO2	-13%	-10%	-10%	i	-2%	x	x	x	x	x
CN1CCc2c(n(Cc3ccc(C(=O)NO)cc3)c3ccccc23)C1	-8%	x	x	x	x	x	x	x	x	x
Cc1ccc(C)c(S(=O)(=O)c2nnn3c2nc(NC2CCCC2)c2sccc23)c1	2%	u	0%	i	-29%	x	x	x	x	x
COC(=O)[C@H](CCCN=C(N)N)NS(=O)(=O)c1ccc(C)cc1	-4%	x	x	x	x	x	x	x	x	x
O=C(NCc1ccccc1Cl)C1CCN(S(=O)(=O)c2ccc3c(c2)CCCN3C(=O)C2CCC2)CC1	-12%	8.5µM*	-3%	i	u	-15%	5%	-3%	-15%	-20%
